Screening data deposited in PubChem by National Center for Advancing Translational Sciences (NCATS).
The full list was thinned out, with hits kept by preference.
TbPYK inhibitor: blocks Trypanosoma brucei pyruvate kinase | Q57TT1 | TbPYK enzyme, Kinase-Glo Plus ATP luminescence, 45 min | Potency, µM (highest dose often 76.8 µM), usual class: inhibitors | 0.12% of 410,000 active; note: nearly all actives have a fitted effect of over 50% in size
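Assay buffer: 50 mM TEA pH 7.2, 100 mM KCl, 10 mM MgCl2, 0.05% BSA, 0.01% Tween-20. Pyruvate kinase from T. brucei plus substrate met compound, then ADP (130 uM final). Luminescence was read post 45 min RT.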
Shiga inhibitor: inhibitors of Shiga toxin in Vero cells; AID 2315; 9.2% of 290,000 active; Vero cells, Shiga toxin protein synthesis inhibition reporter; inhibition, % at 38.7 µM; in the data active = inhibition mostly above about 28%, no sharp cut-off; inactive = mostly below about 43%
RE007 growth inh: less growth of the S. pombe RE007 Vpr strain; 0.21% of 360,000 active; Potency, µM (series often up to 92.2 µM), hits mostly inhibitors; AID 651644; S. pombe RE007 Vpr strain, BacTiter-Glo ATP luminescence, 24 h; active = well fitted falling curve with a large enough effect; inconclusive = small, poorly fitted or top-dose-only effect; inactive = no such curve, though single readings can be large or run the other way; note: nearly all actives have a fitted effect of over 50% in size
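Fission yeast strain RE007, carrying one chromosomally integrated HIV-1 vpr copy, was seeded at OD 0.01 in PMG+AL medium with 23 nL pinned compound. After 24 h at 30 °C and 99% humidity, viability was read by BacTiter-Glo luminescence.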
FBPA Giardia inh: inhibitors of Giardia lamblia fructose-1,6-bisphosphate aldolase; A8B2U2; Potency, µM (top dose mostly 59.6 µM), actives largely listed as inhibitors; AID 2451; 0.71% of 290,000 active; purified Giardia FBPA; note: nearly all actives have a fitted effect of over 55% in size
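40 nM FBPA preincubated 10 min at RT with compound (up to 57.5 uM final), then substrate plus GAPDH/TPI/NAD/arsenate coupling and diaphorase/resazurin added. Fluorescence read after 20 min at RT, 525/598 nm.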
LmPK inhibitor: inhibitors of Leishmania mexicana pyruvate kinase | 0.37% of 290,000 active | AID 1721 | Potency, µM (top dose mostly 57.5 µM), hits mostly inhibitors | purified LmPK, Kinase-Glo ATP luminescence, 1 h | Q27686
Target sequence (Q27686 whole entry, looked up): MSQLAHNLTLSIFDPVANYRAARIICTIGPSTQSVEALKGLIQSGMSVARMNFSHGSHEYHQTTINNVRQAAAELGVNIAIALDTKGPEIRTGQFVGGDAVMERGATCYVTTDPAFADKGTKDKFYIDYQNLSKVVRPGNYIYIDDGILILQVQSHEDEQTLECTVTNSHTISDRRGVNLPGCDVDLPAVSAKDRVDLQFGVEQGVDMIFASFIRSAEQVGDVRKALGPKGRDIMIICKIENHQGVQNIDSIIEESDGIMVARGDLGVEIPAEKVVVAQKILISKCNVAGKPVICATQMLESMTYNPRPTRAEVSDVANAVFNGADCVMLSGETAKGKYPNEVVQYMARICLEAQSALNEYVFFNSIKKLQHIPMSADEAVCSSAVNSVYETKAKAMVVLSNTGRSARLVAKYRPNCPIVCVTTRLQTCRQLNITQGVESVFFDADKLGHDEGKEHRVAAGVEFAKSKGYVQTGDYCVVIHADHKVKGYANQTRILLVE
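ATP generated from ADP (0.1 mM) and PEP (0.5 mM) by 0.1 nM LmPK over 1 h at room temperature (pH 7.2 imidazole buffer) was detected by coupled luciferase luminescence. Values were normalized to uninhibited and no-enzyme wells.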
Cycloheximide cs: counter-screen hit for Shiga toxin inhibitors, cycloheximide; cell reporter, cycloheximide protein synthesis inhibition counterscreen; max response, %; 12% of 300,000 active; in the data active = max response mostly above about 13%, no sharp cut-off; inactive = mostly below about 14%; note: read at 38.3 µM for the half of the compounds with a filed dose
Each line names hits and unclear results; the compound was inactive in the other large screens. Unless noted, calls come from the whole dose curve; as a rule, active = well fitted curve in the direction sought with a large enough effect; inconclusive = small, poorly fitted or top-dose-only effect, or another doubt; inactive = no such curve, though single readings can be large; an effect the other way counts as inactive or inconclusive.

CN(C)c1ccc(/C=N/NC(=O)c2cc(=O)[nH]c3ccccc23)cc1	none
O=C(/C=C/c1ccccc1)N1CCN(Cc2cc(=O)n3nc(-c4ccccc4Cl)sc3n2)CC1	none (no result: Shiga inhibitor, RE007 growth inh, FBPA Giardia inh, LmPK inhibitor, Cycloheximide cs)
CCOc1ccc(NC(=O)c2sc(-n3nc(C)c(CCC(C)C)c3C)nc2C)cc1	none (no result: Shiga inhibitor, RE007 growth inh, FBPA Giardia inh, LmPK inhibitor, Cycloheximide cs)
O=C(NCC1CCCO1)c1ccccc1-c1nc(-c2ccc(Cl)cc2)no1 (centres undefined)	Cycloheximide cs 12
O=C(N/N=C/C(Br)=C\c1ccccc1)c1n[nH]c2c1CCC2	Shiga inhibitor 111, RE007 growth inh inconclusive, Cycloheximide cs 64
COC(=O)CSc1nc(N)c2c3c(sc2n1)CCCC3	RE007 growth inh inconclusive, Cycloheximide cs 16
Cc1cc(SCc2ccc(Cl)cc2)nc(=O)[nH]1	Cycloheximide cs 15.8 (no result: FBPA Giardia inh)
COc1cccc(NC(=O)c2cc3c(=O)n(C)c4ccccc4c3n2C)c1	none (no result: Shiga inhibitor, RE007 growth inh, FBPA Giardia inh, LmPK inhibitor, Cycloheximide cs)
O=C(Nc1cccc(F)c1)C1CCN(c2nc3ccccc3nc2C(F)(F)F)CC1	none (no result: Shiga inhibitor, RE007 growth inh, FBPA Giardia inh, LmPK inhibitor, Cycloheximide cs)
CS(=O)(=O)NCCNc1ccc(C(F)(F)F)cc1[N+](=O)[O-]	none
CC(=O)c1ccc(OC(=O)N(C)c2ccccc2)cc1	Shiga inhibitor 66, Cycloheximide cs 36
Clc1ccc(-c2nn3c(-c4ccccc4)nnc3s2)cc1	none
Cc1ccc(CNC(=O)NCc2ccccc2)cc1	Shiga inhibitor 149, Cycloheximide cs 26
Cc1cc(N2CCN(c3nc(-c4ccccc4)cs3)CC2)c2ccccc2n1	none
Cc1ccc(/C=C/C(=O)N2CCc3ccccc32)o1	TbPYK inhibitor 20µM, Shiga inhibitor 103, LmPK inhibitor inconclusive, Cycloheximide cs 50
CC1=CSC2=NC(=O)/C(=C/c3cccc(OC(=O)c4ccco4)c3)C(=N)N12	Shiga inhibitor 34
CCCCOCCOc1nc(-c2ccc(C(=O)O)c(F)c2)sc1C	none (no result: Shiga inhibitor, RE007 growth inh, FBPA Giardia inh, LmPK inhibitor, Cycloheximide cs)
COc1ccc(OC)c(NC(=O)CS(=O)(=O)Cc2nc(-c3ccc(C)cc3)oc2C)c1	none (no result: Shiga inhibitor, RE007 growth inh, FBPA Giardia inh, LmPK inhibitor, Cycloheximide cs)
Cc1ccc(NC(=O)OC(C)CNC(=O)Oc2cccc(C)c2)cc1 (centres undefined)	Shiga inhibitor 73.9, Cycloheximide cs 38.1
O=C(N/N=C\c1ccoc1)c1ccco1	Shiga inhibitor 60.8, Cycloheximide cs 35.4 (no result: FBPA Giardia inh)
O=[N+]([O-])c1cccc(-c2nnc(-c3ccc4c(c3)OCO4)o2)c1	Shiga inhibitor 111, Cycloheximide cs 65
O=C(CCc1c[nH]c2ccccc12)Nc1ncccc1O	Cycloheximide cs 16 (no result: FBPA Giardia inh)
COc1ccc(Nc2ncnc3sc(C)cc23)c(OC)c1	Shiga inhibitor 48, FBPA Giardia inh inconclusive, Cycloheximide cs 23
Cc1nc(C)c(-c2csc(Nc3ccc(Cl)cn3)n2)s1	none (no result: Shiga inhibitor, FBPA Giardia inh, LmPK inhibitor, Cycloheximide cs)
CCCCCCN(C(=O)CCCCCN1C(=O)NC(c2ccc(-c3ccccc3)cc2)C(C(=O)OCc2ccccc2)=C1C)C(C(=O)NCCCC)c1ccc(OCC(=O)O)c(C(=O)O)c1 (centres undefined)	none (no result: TbPYK inhibitor, Shiga inhibitor, RE007 growth inh, LmPK inhibitor, Cycloheximide cs)
CC(NC(=O)CCc1c[nH]c2ccccc12)c1ccccc1 (centres undefined)	none
COc1cc(NC(=O)CN2C(=O)C(c3ccc(C)cc3)=NC23CCCCC3)cc(OC)c1	none (no result: Shiga inhibitor, RE007 growth inh, FBPA Giardia inh, LmPK inhibitor, Cycloheximide cs)
Cc1cc(-c2nnc(CCC(=O)N(C)CCc3ccccc3)o2)no1	Shiga inhibitor 74, Cycloheximide cs 19
Cc1cc(=O)[nH]c(NN=C2CCC(C(C)(C)C)CC2)n1 (centres undefined)	FBPA Giardia inh inconclusive
Cc1ccc(-n2c(=O)c3oc4ccccc4c3n(CC(=O)Nc3ccccc3)c2=O)cc1C	none (no result: Shiga inhibitor, RE007 growth inh, FBPA Giardia inh, LmPK inhibitor, Cycloheximide cs)
CCCSc1nc2c(cnn2-c2ccccc2)c(=O)n1N	Shiga inhibitor 50, Cycloheximide cs 43
Cc1cccc(OCC(=O)Nc2ccc(NC(=O)c3ccccc3)cc2)c1	none
O=C(NCC1CCN(Cc2ccccc2Cl)CC1)c1cc2ccc3cccnc3c2[nH]1	none (no result: Shiga inhibitor, RE007 growth inh, FBPA Giardia inh, LmPK inhibitor, Cycloheximide cs)
COc1ccc(Cn2nnnc2C(CC(C)C)N2CCC(C(N)=O)CC2)cc1 (centres undefined)	Shiga inhibitor 77, Cycloheximide cs 44
COc1ccc(C(=O)NCCc2nnc(SCC(=O)Nc3ccccc3F)n2C)cc1	none
CS[C@@H]1SC[C@H]2C(=O)N(C)C(C(C)C)C(=O)OC[C@@H](NC(=O)c3cnc4ccccc4n3)C(=O)N[C@@H](C)C(=O)N(C)[C@H]1C(=O)N(C)C(C(C)C)C(=O)OC[C@@H](NC(=O)c1cnc3ccccc3n1)C(=O)N[C@@H](C)C(=O)N2C (some centres undefined)	none (no result: TbPYK inhibitor, RE007 growth inh, LmPK inhibitor)
Cn1/c(=N/NC(=O)c2ccccc2F)sc2ccccc21	Shiga inhibitor 79, Cycloheximide cs 35
CN1CCN(c2ncnc3c2cnn3-c2ccc(Cl)cc2)CC1	Shiga inhibitor 66.2, Cycloheximide cs 42.1
Cc1c(C(=O)Nc2ccc(OCc3ccccc3)cc2)cccc1[N+](=O)[O-]	none
CCN(CC)S(=O)(=O)c1ccc(C(=O)NC2=NCCS2)cc1	none
